Source: the supplement of paper PMC7724964

Biological target: T1, FKBP3 109-224 FKBP_C (domain begin residue: 109, domain end residue: 224), Q00688
T1 chain: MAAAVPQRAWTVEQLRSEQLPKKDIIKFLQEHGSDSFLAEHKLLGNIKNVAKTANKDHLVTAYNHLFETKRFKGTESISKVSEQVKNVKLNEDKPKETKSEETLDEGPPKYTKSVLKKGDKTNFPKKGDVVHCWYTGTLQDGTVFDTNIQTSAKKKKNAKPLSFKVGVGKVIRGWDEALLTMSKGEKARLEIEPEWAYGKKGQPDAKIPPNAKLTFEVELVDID
Assay: phage ELISA signal ratio (GST-PRM binding over GST background); higher = stronger binding of peptide-phage to the PRM
Outline: (§1)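 Approximately 48 individual clones from selection rounds 4 and 5 were tested by phage ELISA, and those scoring positive were sequenced. They came from five rounds of selecting an M13 phage library of randomized, cysteine-free, glycine-flanked hexadecapeptides on the gene-8 major coat protein against human peptide recognition domains fused to the C-terminus of glutathione S-transferase (GST) in 96-well plates. Each figure in the table is the ELISA signal on the GST-domain fusion relative to the signal on GST alone.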

Binder | phage ELISA signal ratio
KGVFLPEIEWKQGYDQ | 11.9
HADLQGLGVFEWQEPV | 12.6
EEWKPHPEEGMGVFLV | 13
VGQGVFLDWKPGRDVN | 17.5

Biological target: T2, FRS3 12-117 IRS (domain begin residue: 12, domain end residue: 117), O43559
T2 chain: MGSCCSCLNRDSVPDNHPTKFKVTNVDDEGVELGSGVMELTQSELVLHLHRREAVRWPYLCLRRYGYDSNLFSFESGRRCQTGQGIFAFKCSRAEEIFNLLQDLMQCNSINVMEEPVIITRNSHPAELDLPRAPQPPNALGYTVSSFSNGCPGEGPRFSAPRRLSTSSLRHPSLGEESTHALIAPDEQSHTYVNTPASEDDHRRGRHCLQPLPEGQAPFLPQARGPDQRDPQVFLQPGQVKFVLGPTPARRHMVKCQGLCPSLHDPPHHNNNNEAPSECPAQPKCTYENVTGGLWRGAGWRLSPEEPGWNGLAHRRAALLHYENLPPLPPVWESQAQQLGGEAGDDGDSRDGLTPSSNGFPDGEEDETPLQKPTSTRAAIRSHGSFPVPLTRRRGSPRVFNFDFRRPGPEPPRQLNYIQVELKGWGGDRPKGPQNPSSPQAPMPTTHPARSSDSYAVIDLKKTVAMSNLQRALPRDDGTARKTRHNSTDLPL
Assay: as above
Outline: as §1

Binder | phage ELISA signal ratio
VGQGVFLDWKPGRDVN | 10.6
SQWMWIVHEPVKNLPK | 3.36
PQGTWFTIIQEPSQHD | 5.78
MTWWVAPWNESLDLWE | 10.5
SRWVQIMHNGEETDSY | 16.9
VWQVPEWQTVQLEYMK | 17.9

Biological target: T3, GGA1 1-157 VHS (domain begin residue: 1, domain end residue: 157), Q9UJY5
T3 chain: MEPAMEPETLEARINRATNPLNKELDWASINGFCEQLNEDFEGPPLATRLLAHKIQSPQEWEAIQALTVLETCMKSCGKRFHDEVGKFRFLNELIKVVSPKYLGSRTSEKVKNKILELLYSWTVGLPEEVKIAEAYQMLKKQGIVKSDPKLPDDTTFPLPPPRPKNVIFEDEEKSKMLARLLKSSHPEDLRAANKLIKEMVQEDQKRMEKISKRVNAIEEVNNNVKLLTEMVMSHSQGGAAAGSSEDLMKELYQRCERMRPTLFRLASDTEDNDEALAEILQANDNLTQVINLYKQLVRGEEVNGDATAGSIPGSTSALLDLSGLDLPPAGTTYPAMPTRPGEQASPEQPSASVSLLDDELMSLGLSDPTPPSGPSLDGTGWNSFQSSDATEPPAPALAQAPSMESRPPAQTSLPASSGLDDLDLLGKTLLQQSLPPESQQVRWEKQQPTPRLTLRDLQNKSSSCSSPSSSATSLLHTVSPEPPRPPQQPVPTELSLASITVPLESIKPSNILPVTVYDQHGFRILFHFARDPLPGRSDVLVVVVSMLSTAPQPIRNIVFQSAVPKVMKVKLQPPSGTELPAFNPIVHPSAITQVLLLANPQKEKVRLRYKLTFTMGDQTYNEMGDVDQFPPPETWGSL
Assay: as above
Outline: as §1

Binder | phage ELISA signal ratio
HDFYIPYMYQDVTMIM | 6.03
QTMTWEARDPSKMLEL | 12.5
GEMDDPMMHFSWVAMW | 12.6
WDIDMWDLQEWMMIQS | 13.9
PQIQWYMDDILLVPTI | 15.5
VNNQWDNDVPMLSMFA | 16.4
TMHHDDQLLDLYSVRK | 18.5
PDAMPLWHGHHVVPVY | 18.9
WGHYEEDQMFVFMDHE | 19.8
DEILLHLPWAAMHWEG | 22.3

These binders were tested against GGA3 1-153 VHS (domain begin residue: 1, domain end residue: 153) in the same assay as above.
Outline: as §1

Binder | phage ELISA signal ratio
WHGQEADDVQMLWHWS | 5.39
QAWDWGIYIDDWAQPL | 10.6
EYLQIPVHHVDGIWSV | 10.8
EVWWQGPEEDWMQTYL | 11.9
HSQWWVGPEQPWGQVQ | 12.2
HLDQPPWWTLQEWASH | 12.2
MEPFTTWDQLPWWMQE | 12.9
MDWTILDFPYQNWPRS | 13.9
HVEQWWTTESWPNWYT | 15.3
SDVPPWWYHEPITGPM | 17.8
QHLWHWEDTDYYEWSE | 20.1
VDEWSVMKYPVEQKWV | 21.6
